In PubChem BioAssay AID1347146 (National Center for Advancing Translational Sciences (NCATS), 2019) one finds Potency data, which are given here for 20 molecules.

Results filed as inconclusive are left out. A call without a number means that no potency is given here. The source made the active and inactive calls. Calls follow the shape of the dose curve; as a rule, active = well fitted inhibition curve with a large enough effect; inconclusive = small, poorly fitted or top-dose-only effect; inactive = no such curve, though single readings can be large or run the other way.
Potency is read from the fitted curve at half-maximal effect.

The target in this test is Nicotinamide N-methyltransferase (Homo sapiens) (UniProt P40261). Kind of test: qHTS Assay for Inhibitors of N-terminal methyltransferase 1 (NTMT1): NNMT MTaseGlo counterscreen assay. As to conditions: NNMT enzyme, MTase-Glo luminescence counterscreen; series mostly up to 57.1 µM. Put shortly: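 Luminescent MTase-Glo read-out of SAH from nicotinamide methylation: 1 µM nicotinamide, 100 µM SAM, 125 nM NNMT, 30 min RT after ~15 min compound preincubation. Values normalized to no-enzyme/DMSO controls, Hill-fitted.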
Chain of Nicotinamide N-methyltransferase (Homo sapiens) (P40261 whole entry, looked up): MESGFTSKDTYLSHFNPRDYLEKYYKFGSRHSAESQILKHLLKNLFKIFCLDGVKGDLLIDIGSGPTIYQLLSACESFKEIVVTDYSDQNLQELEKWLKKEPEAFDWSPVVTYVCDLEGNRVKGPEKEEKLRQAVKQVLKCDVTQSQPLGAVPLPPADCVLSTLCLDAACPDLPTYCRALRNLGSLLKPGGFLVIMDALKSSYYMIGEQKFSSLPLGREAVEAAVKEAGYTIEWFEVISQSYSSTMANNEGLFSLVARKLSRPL
For `Nc1nc(F)nc2c1ncn2[C@@H]1O[C@H](CO)[C@@H](O)[C@@H]1O`, the Potency entry was “inactive”.
The same measure for `CN(C)c1ccc(/C=C2\C(=O)Nc3ccccc32)cc1`: 10 µM (active); for `Cc1nn(-c2ccccc2)c(C)c1/C=N/N1CCN(Cc2ccccc2)CC1`: “inactive”; for `[N-]=[N+]=Nc1nc2c(N)ncnc2n1C1OC(CO)C(O)C1O` (stereo not given): “inactive”.
The entry for `COc1cc2nc(N3CCCN(C)CC3)nc(NC3CCNCC3)c2cc1OC` is “inactive”.
For `C[C@]12C[C@H](O)[C@H]3[C@@H](CCC4=CC(=O)CC[C@@]43C)[C@@H]1CC[C@@H]2C(=O)CO`, the Potency result is “inactive”.
The figure for `CC[n+]1c(/C=C/C=C2/N(C)c3ccccc3C2(C)C)sc2ccccc21` is 15.8 µM (active).
The same measure for `NC[C@@H]1O[C@H](C23CC4CC(CC(C4)C2)C3)Cc2c1ccc(O)c2O`: “inactive”.
The same measure for `Cc1ccc(O)c(N=Nc2ccccc2)n1`: 14.1 µM (active); for `COc1cccc(OC)c1OCCNCC1CSc2ccccc2O1` (stereo not given): “inactive”.
Turning to `Cc1cccc(C2CN(C)CCc3c2cc(O)c(O)c3Cl)c1` (stereo not given), the Potency result is “inactive”.
For the molecule `c1cc(CN2CCCCC2)cc(OCCCNc2nc3ccccc3s2)c1`, the Potency entry was “inactive”.
The figure for `CC(Cc1ccc(O)c(O)c1)C(C)Cc1ccc(O)c(O)c1` (stereo not given) is 39.8 µM (active); for `Cc1cc2c(cc1Cl)N(C(=O)Nc1ccc(Oc3cccnc3C)nc1)CC2` it is “inactive”; for `O=S(=O)(c1cccc2c(Cl)cccc12)N1CCCNCC1` it is “inactive”.
The same measure for `C=CCN1CCc2c(cc(O)c(O)c2Br)[C@@H](c2ccccc2)C1`: “inactive”; for `NCC(O)C1CCCCCCC1` (stereo not given): “inactive”.
For `COc1ccccc1CNCCCCCCNCCCCCCCCNCCCCCCNCc1ccccc1OC`, the Potency result is “inactive”.
The same measure for `Oc1cc2c(cc1O)CN(C(=S)NCCc1ccc(Cl)cc1)CCC2`: “inactive”; for `O=C1c2c(O)cc(O)cc2OC(c2ccc(O)c(O)c2)C1O` (stereo not given): “inactive”.
